Several values for one entry are separate records, joined by “and”; a condition that tells them apart may be missing. Identical values can stand only once. In all, about 5,500 compounds went through this assay and about 2,000 (36%) were called active. Inconclusive results (about 18%) are left out. Rule as the data show it: active = normalized growth mostly below about 0.91 (no sharp cut-off); inconclusive = no clear call, values can overlap the other calls; inactive = mostly above about 0.92. This is one part of the list.
Test: chemical genetic growth profiling, strain panel (AID 1159580);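 also: tested at 20 µM; growth read once vehicle control cultures reached saturation at 30 °C; 1 = growth at the plate median or of vehicle wells; lower values mean less growth of the strain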
Details: S. cerevisiae deletion strains, growth OD

Measured: normalized growth

CC(=O)NS(=O)(=O)c1ccc(N)cc1
inactive: locus YAL021C, strain ccr4, active compounds read low 1 | locus YAL026C, strain drs2, active compounds read low 1.01 | locus YAL030W, strain snc1, active compounds read low 1.01 | locus YBL061C, strain skt5, active compounds read low 0.999 | locus YBR009C, strain hhf1, active compounds read low 1.01 | locus YBR021W, strain FUR4, active compounds read low 0.987 | locus YBR023C, strain chs3, active compounds read low 1.01 | locus YBR171W, strain sec66, active compounds read low 1.02 | locus YBR229C, strain ROT2, active compounds read low 0.986 | locus YBR231C, strain swc5, active compounds read low 1.03 | locus YBR279W, strain paf1, active compounds read low 1.01 | locus YCL011C, strain gbp2, active compounds read low 1.02 | locus YCL016C, strain dcc1, active compounds read low 1.01 | locus YCL029C, strain bik1, active compounds read low 0.973 | locus YCL061C, strain MRC1, active compounds read low 1.02 | locus YCL069W, strain vba3, active compounds read low 1 | locus YCR088W, strain abp1, active compounds read low 1.01 | locus YDL005C, strain med2, active compounds read low 1.01 | locus YDL035C, strain GPR1, active compounds read low 1 | locus YDL040C, strain nat1, active compounds read low 0.995 | locus YDL074C, strain BRE1, active compounds read low 1.02 | locus YDL101C, strain DUN1, active compounds read low 0.987 | locus YDL134C, strain PPH21, active compounds read low 0.99 | locus YDL185W, strain tfp1, active compounds read low 0.98 | locus YDL192W, strain arf1, active compounds read low 0.971 | locus YDR001C, strain nth1, active compounds read low 1.01 | locus YDR069C, strain doa4, active compounds read low 1.03 | locus YDR101C, strain arx1, active compounds read low 0.971 | locus YDR137W, strain rgp1, active compounds read low 0.997 | locus YDR150W, strain NUM1, active compounds read low 0.994 | locus YDR159W, strain sac3, active compounds read low 1.03 | locus YDR162C, strain NBP2, active compounds read low 0.999 | locus YDR195W, strain ref2 0.998 | locus YDR297W, strain sur2, active compounds read low 1 | locus YDR318W, strain mcm21, active compounds read low 0.987 | locus YDR334W, strain swr1, active compounds read low 0.999 | locus YDR335W, strain msn5, active compounds read low 0.993 | locus YDR388W, active compounds read low 0.977 | locus YDR392W, strain spt3, active compounds read low 1.01 | locus YDR502C, strain sam2, active compounds read low 0.99 | locus YEL003W, strain gim4, active compounds read low 1.01 | locus YEL037C, strain rad23, active compounds read low 1.01 | locus YEL061C, strain CIN8 (second series), active compounds read low 1.02 | locus YEL061C, strain CIN8, active compounds read low 0.993 | locus YER015W, strain faa2, active compounds read low 1.01 | locus YER016W, strain bim1, active compounds read low 1.02 | locus YER110C, active compounds read low 0.975 | locus YER111C, strain swi4, active compounds read low 1 | locus YER155C, strain BEM2 (second series), active compounds read low 1.05 | locus YER155C, strain BEM2, active compounds read low 0.986 | locus YER167W, strain BCK2, active compounds read low 0.989 | locus YFR010W, strain ubp6, active compounds read low 1.02 | locus YGL078C, strain dbp3, active compounds read low 0.974 | locus YGL086W, strain mad1, active compounds read low 1 | locus YGL167C, strain pmr1, active compounds read low 0.999 | locus YGL173C, strain kem1, active compounds read low 1.01 | locus YGL227W, strain vid30, active compounds read low 1.01 | locus YGL240W, strain doc1, active compounds read low 0.999 | locus YGL248W, strain PDE1, active compounds read low 0.994 | locus YGL253W, strain hxk2, active compounds read low 1.02 | locus YGR078C, strain PAC10, active compounds read low 0.998 | locus YGR135W, strain pre9, active compounds read low 0.976 | locus YGR252W, strain gcn5, active compounds read low 1.05 | locus YHR013C, strain ard1, active compounds read low 1.01 | locus YHR027C, strain rpn1, active compounds read low 1.02 | locus YHR030C, strain SLT2, active compounds read low 0.992 and 0.987 | locus YHR079C, strain IRE1 (second series), active compounds read low 0.978 | locus YHR079C, strain IRE1, active compounds read low 0.982 | locus YHR094C, strain hxt1, active compounds read low 0.993 | locus YHR129C, strain ARP1, active compounds read low 0.997 | locus YHR142W, strain chs7, active compounds read low 1.01 | locus YHR200W, strain rpn10, active compounds read low 0.984 | locus YIL066C, strain RNR3, active compounds read low 0.993 | locus YIL073C, strain SPO22, active compounds read low 0.934 | locus YIL125W, strain kgd1, active compounds read low 0.986 | locus YIR030C, strain dcg1, active compounds read low 0.981 | locus YJL092W, strain hpr5, active compounds read low 1.02 | locus YJL095W, strain BCK1 (second series), active compounds read low 1.01 | locus YJL095W, strain BCK1, active compounds read low 1 and 0.978 | locus YJL115W, strain asf1, active compounds read low 1.04 | locus YJL129C, strain trk1, active compounds read low 1.01 | locus YJL134W, strain LCB3, active compounds read low 0.992 | locus YJL154C, strain vps35, active compounds read low 1.01 | locus YJL164C, strain tpk1, active compounds read low 1 | locus YJL166W, strain qcr8, active compounds read low 1 | locus YJL168C, strain set2, active compounds read low 0.986 | locus YJL187C, strain SWE1 (second series), active compounds read low 0.983 | locus YJL187C, strain SWE1, active compounds read low 1.01 | locus YJR043C, strain POL32, active compounds read low 0.997
